Reference: PubChem BioAssay (NCI)
The panel holds about 79,000 compounds, 15% with a hit somewhere; the sample as a whole holds those more often. Unmarked numbers belong to inactive results. Active and inactive are the calls of the source. Rule as the data show it: active = growth inhibition above about 70%; inactive = the rest.

Assays:
[1] = NCI Yeast Anticancer Drug Screen. Data for the rad50 strain (AID 155);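 also: 0% = growth of vehicle-only cultures of the same strain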; conditions: S. cerevisiae rad50 strain growth inhibition; at 50.0 µM; active compounds read high
Outline: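 Inhibition values express reduced yeast growth in compound-treated cultures relative to vehicle-treated controls.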

[2] = NCI Yeast Anticancer Drug Screen. Data for the mec2-1 strain (AID 157); conditions: S. cerevisiae mec2-1 strain, at 50.0 µM, active compounds read high
Outline: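 Vehicle-treated cultures served as reference for growth inhibition of compound-exposed mec2-1 yeast.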

[3] = NCI Yeast Anticancer Drug Screen. Data for the sgs1 mgt1 strain (AID 161);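 also: 0% = growth of cultures given vehicle only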; conditions: S. cerevisiae sgs1 mgt1 strain, at 50.0 µM, active compounds read high
Outline: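 Inhibition of yeast growth, normalised to vehicle-treated controls, is reported for a strain bearing genetic alterations in DNA damage repair.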

[4] = NCI Yeast Anticancer Drug Screen. Data for the cln2 rad14 strain (AID 165);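 also: 0% = growth equal to vehicle treated cultures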; conditions: S. cerevisiae cln2 rad14 strain, at 50.0 µM, active compounds read high
Outline: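 Each compound was tested on cln2 rad14 yeast. Inhibition of growth was calculated against vehicle-exposed controls.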

[5] = NCI Yeast Anticancer Drug Screen. Data for the bub3 strain (AID 167); conditions: S. cerevisiae bub3 mutant strain, at 50.0 µM, active compounds read high
Outline: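 Steps: expose the mutant yeast strain to compound; grow alongside vehicle-treated cultures; measure growth; express inhibition against the vehicle cultures.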

[6] = NCI Yeast Anticancer Drug Screen. Data for the mlh1 rad18 strain (AID 175); conditions: S. cerevisiae mlh1 rad18 strain growth inhibition; at 50.0 µM; active compounds read high
Outline: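 Vehicle-treated cultures served as the reference for growth inhibition in a yeast strain carrying DNA damage repair alterations exposed to each compound.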

Row | SMILES | growth inhibition [1] | growth inhibition [2] | growth inhibition [3] | growth inhibition [4] | growth inhibition [5] | growth inhibition [6]
1 | CCOC(=O)O/C(C)=C\c1ccccc1Cl | 0.4% | -1.15% | -7.75% | 7.75% | -5.85% | 5.7%
2 | CC(C)(C)c1ccc(O)c(C(=O)O)c1 | 3.55% | -0.95% | -5.8% | -4% | -35.1% | -23.2%
3 | Cc1cc(C2(c3cc(C)c(O)c4ncccc34)OC(=O)c3ccccc32)c2cccnc2c1O | 84.6% (active) | 85.5% (active) | 50.6% | 44% | 66% | 87.5% (active)
4 | CCc1ccccc1NC(=O)C1=C(C)NC(C)=C(C(=O)Nc2ccccc2CC)C1c1cccc([N+](=O)[O-])c1 | -0.95% | 52% | 24.2% | 17.9% | 36.5% | 20.5%
5 | CC1(CCl)Nc2ccccc2C(=O)N1c1ccccc1 (configuration not stated) | 6.65% | -6.2% | 16.4% | 4.2% | 28.4% | 8.5%
6 | CCSCC(C)C(=O)OC (configuration not stated) | -26.6% | -0.4% | -14.3% | 23.6% | 2.85% | -40.3%
7 | N#CC1(C2CC(=O)N(c3ccccc3)C2=O)CCCCC1=O (configuration not stated) | 10.4% | -21.7% | 26.5% | -3.1% | 2% | -6.7%
8 | Cc1cc(C)[n+]([O-])c(C)c1 | -14.6% | -8.85% | -2.75% | -8.6% | -19.4% | -2.85%
9 | CC(=O)OC1C[C@H]2C(OC(=O)c3ccccc3)C3C4(OC(C)=O)COC4C[C@H](OC(C)=O)[C@@]3(C)C(OC(C)=O)[C@H](OC(C)=O)C(=C1C)C2(C)C (some centres not stated) | 41.2% | 22.6% | 31.7% | 28.9% | 26.4% | 35.2%
10 | CCN(C(=S)Nc1cccc(OC)c1)c1ccccc1 | -17.2% | -36.9% | 18% | -1.45% | -17.1% | -6.8%
11 | COC1CC(OC2CCC3(C)C(=CCC4C3C(OC(C)=O)C(OC(=O)CC(C)C)C3(C)C(C(C)=O)CCC43O)C2)OC(C)C1OC1CC(OC)C(OC2CC(OC)C(OC3OC(C)C(OC4OC(CO)C(O)C(O)C4O)C(OC)C3O)C(C)O2)C(C)O1 (configuration not stated) | 2.4% | 5.2% | 16.4% | 21.6% | -7.45% | -38.4%
12 | CC(C)CC(C)(O)C(N)=O (configuration not stated) | -5.15% | -7.55% | -29% | -21.8% | 0.35% | -4.95%
13 | Cc1ccc(NCCN)c2c(=O)c3cc(O)ccc3sc12 | 86% (active) | 32.3% | 40.4% | 25.1% | 9.65% | 86.7% (active)
14 | COc1cc2c(cc1OC)C1c3ccccc3CCCN1CC2 (configuration not stated) | -40.4% | -4.5% | -57.5% | 0.55% | -23.6% | -27%
15 | O=C(O)c1cc(=O)c2c([nH]c3ccccc32)s1 | -4.9% | -18.7% | -14.6% | 5.25% | -14.3% | 13.3%
16 | O=C(Cl)c1c(F)c(F)c(F)c(F)c1F | -29.6% | -26.1% | -7.4% | 19.4% | 1.25% | -18.9%
17 | CN(C)CC1=C(O)c2ccccc2C(=O)C1=O | -0.25% | -1.2% | 1.1% | 13.7% | 31.6% | -4.2%
18 | N#CCCN(CCC#N)c1nc(-c2ccccc2)nc(N(CCC#N)CCC#N)n1 | -1.95% | -16.6% | -1.75% | 0.9% | 2.75% | 15.1%
19 | CCC1OC(=O)CC(O)C(C)C(OC2OC(C)C(O)C(N(C)C)C2O)C(CC=O)CC(C)C(=O)/C=C/C2(C)OC2C1C (configuration not stated) | -13.4% | -43% | -23.5% | -18.7% | -28.9% | -36.4%
20 | NC(=O)N/N=C1\CC2CCC1C2Cl (configuration not stated) | -0.05% | -1.35% | -5% | -0.45% | -13.7% | -14.8%
21 | CCC(CC)(Cc1ccccc1)C(=O)O | 9.65% | -17.7% | 12.7% | 1.65% | 11.7% | 36.4%

Row | SMILES | growth inhibition [1] | growth inhibition [2] | growth inhibition [3] | growth inhibition [4] | growth inhibition [5] | growth inhibition [6]
22 | CCc1cccc(C(C)C)c1NC(=O)C(=O)C1C(=O)Nc2ccccc2S1=O (configuration not stated) | -3.95% | -13.6% | -16.9% | -11.2% | 2.4% | -29.1%
23 | Nc1ncnc2c1ncn2C(=O)NC12CC3CC(CC(C3)C1)C2 | 9.75% | 14.6% | 8.7% | 18.1% | 8.25% | -8.2%
24 | NC(=O)C(NN=C1c2ccccc2-c2ccccc21)(c1ccccc1)c1ccccc1 | 41% | -0.2% | 28% | 42.8% | 0.05% | 18.7%
25 | Oc1ccc(Cl)cc1/C=N/NC(=S)Nc1cccc2cccnc12 | 24.1% | 12.6% | 10.7% | 20.6% | 20.1% | 15.7%
26 | CC(=O)NC1C(O)C(NC(C)=O)C(OC(C)=O)C(OC(C)=O)C1OC(C)=O (configuration not stated) | 33.4% | -9.7% | 4.1% | -15.4% | -0.15% | 1.35%
27 | CCCCCCC(=O)c1ccc2ccccc2c1O | 1.6% | -14.8% | 0.55% | -23.9% | 8.8% | -2.55%
28 | NC(Cc1c[nH]c2ccc([N+](=O)[O-])cc12)C(=O)O (configuration not stated) | 15.9% | -28.6% | -24.8% | 2.45% | -48.6% | -7.7%
29 | CC(=O)Oc1ccc(=O)[nH]c1 | 1.3% | -11.9% | 2.2% | -18.4% | 2.75% | -48%
30 | c1ccc(CNCCCNCCCCNCCCNCc2ccccc2)cc1 | 7.75% | -5.5% | 9.4% | -10.3% | 17.8% | 7.45%
31 | CCOC(=O)C1=C(C)c2ccccc2OC1C(=O)O (configuration not stated) | 4.55% | 11.1% | 16.8% | -23.4% | -13.1% | -10.3%
32 | CCCC(C(=O)O)(c1ccccc1)c1ccccc1 | 11.3% | 0.55% | 5.45% | -24.9% | 7.5% | 1.8%
33 | O=C1c2scnc2-c2nccc3c2c1nc1ccccc13 | 60.3% | 75.5% (active) | 66.8% | 53.2% | 80.9% (active) | 74.9% (active)
34 | c1ccc(-c2c(-c3ccc4c(c3)CCCC4)c(-c3ccccc3)c3c(c2-c2ccccc2)-c2cccc4cccc-3c24)cc1 | -4.15% | 2.8% | -2.45% | 13.3% | -2.9% | 2.75%
35 | CCN(CC)C(=O)CC(C)(C)O | 4.95% | 9.15% | -5.75% | -0.9% | 6.15% | -1.6%
36 | C[Si](C)(C)c1ccc(C(N)=O)cc1 | 14.4% | 16.4% | 3.3% | 8.3% | 8.65% | 8.7%
37 | CCCCCOS(C)(=O)=O | -4.6% | -14.2% | 4.85% | -36.5% | 0.55% | -20.1%
38 | COC(=O)C1CCCN1C(=O)C(C)=O (configuration not stated) | 16.9% | 10.4% | -4.85% | -40.5% | 5.4% | -5.45%
39 | O=C(Nc1ccccc1Cl)c1ccccc1O | 10.1% | -8.7% | -3.2% | -48.6% | -5% | -16.4%
40 | CCCC(=O)c1ccc2c(ccc(=O)n2C)c1 | 12.2% | -8.75% | -5.2% | 38.1% | 28.8% | 15.9%
41 | [O-][n+]1onc2c1/C(=N/O)CCC2 | -17.2% | 4.6% | -14.3% | -2.3% | -4.1% | 11.7%
42 | CNC(=O)OCc1nc(SC)n(Cc2ccccc2)c1COC(=O)NC | 15.3% | 5.9% | 11.2% | -1.1% | -1.55% | 18.5%
